# B1: unnamed (peptide)
# chain: GLRRARYKFPGQQKI
# Tests used:
# Test in all cases: SPOT peptide array binding signal intensity (averaged, normalized) (arbitrary units (background-subtracted, floor 0; scale differs between SH3 domains)); higher = stronger binding of the SH3 domain to the peptide
# AgAbp1 = biological target: AgAbp1
# Protocol: (§1)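 GST-tagged SH3 domains from S. cerevisiae (Sc), A. gossypii (Ag), C. albicans (Ca) and S. pombe (Sp) were incubated at 10 ug/ml overnight at 4 C on cellulose SPOT membranes carrying 292 synthetic 15-mer peptides mined from the S. cerevisiae proteome (cysteines replaced by serines). Binding was detected with anti-GST antibody, HRP secondary and chemiluminescence, quantified with Genespotter, and reported as normalized spot intensities averaged over biological replicates.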
# AgBbc1 = biological target: AgBbc1
# Protocol: as §1
# AgBem1-D1 = biological target: AgBem1-D1
# Protocol: as §1
# AgBzz1-D1 = biological target: AgBzz1-D1
# Protocol: as §1
# AgBzz1-D2 = biological target: AgBzz1-D2
# Protocol: as §1
# AgCyk3 = biological target: AgCyk3
# Protocol: as §1
# AgFus1 = biological target: AgFus1
# Protocol: as §1
# AgHof1 = biological target: AgHof1
# Protocol: as §1
# AgHse1 = biological target: AgHse1
# Protocol: as §1
# AgLsb1 = biological target: AgLsb1
# Protocol: as §1
# AgLsb4 = biological target: AgLsb4
# Protocol: as §1
# AgMyo5 = biological target: AgMyo5
# Protocol: as §1
# AgNbp2 = biological target: AgNbp2
# Protocol: as §1
# AgRvs167 = biological target: AgRvs167
# Protocol: as §1
# AgSho1 = biological target: AgSho1
# Protocol: as §1
# AgSla1-D1-D2 = biological target: AgSla1-D1-D2
# Protocol: as §1
# AgSla1-D3 = biological target: AgSla1-D3
# Protocol: as §1
# CaAbp1-D1 = biological target: CaAbp1-D1
# Protocol: as §1
# CaAbp1-D2 = biological target: CaAbp1-D2
# Protocol: as §1
# CaBbc1 = biological target: CaBbc1
# Protocol: as §1
# CaBem1-D1 = biological target: CaBem1-D1
# Protocol: as §1
# CaBzz1-D1 = biological target: CaBzz1-D1
# Protocol: as §1
# CaBzz1-D2 = biological target: CaBzz1-D2
# Protocol: as §1
# CaCyk3 = biological target: CaCyk3
# Protocol: as §1
# CaFus1 = biological target: CaFus1
# Protocol: as §1
# CaHof1 = biological target: CaHof1
# Protocol: as §1
# CaHse1 = biological target: CaHse1
# Protocol: as §1
# CaLsb1 = biological target: CaLsb1
# Protocol: as §1
# CaLsb4 = biological target: CaLsb4
# Protocol: as §1
# CaMyo5 = biological target: CaMyo5
# Protocol: as §1
# CaNbp2 = biological target: CaNbp2
# Protocol: as §1
# CaRvs167 = biological target: CaRvs167
# Protocol: as §1
# CaRvs167-3 = biological target: CaRvs167-3
# Protocol: as §1
# CaSho1 = biological target: CaSho1
# Protocol: as §1
# CaSla1-D1-D2 = biological target: CaSla1-D1-D2
# Protocol: as §1
# CaSla1-D3 = biological target: CaSla1-D3
# Protocol: as §1
# ScAbp1 = biological target: ScAbp1
# Protocol: as §1
# ScBbc1 = biological target: ScBbc1
# Protocol: as §1
# ScBem1-D1 = biological target: ScBem1-D1
# Protocol: as §1
# ScBzz1-D1 = biological target: ScBzz1-D1
# Protocol: as §1
# ScBzz1-D2 = biological target: ScBzz1-D2
# Protocol: as §1
# ScCyk3 = biological target: ScCyk3
# Protocol: as §1
# ScFus1 = biological target: ScFus1
# Protocol: as §1
# ScHof1 = biological target: ScHof1
# Protocol: as §1
# ScHse1 = biological target: ScHse1
# Protocol: as §1
# ScLsb1 = biological target: ScLsb1
# Protocol: as §1
# ScLsb2 = biological target: ScLsb2
# Protocol: as §1
# ScLsb3 = biological target: ScLsb3
# Protocol: as §1
# ScLsb4 = biological target: ScLsb4
# Protocol: as §1
# ScMyo3 = biological target: ScMyo3
# Protocol: as §1
# ScMyo5 = biological target: ScMyo5
# Protocol: as §1
# ScNbp2 = biological target: ScNbp2
# Protocol: as §1
# ScPex13 = biological target: ScPex13
# Protocol: as §1
# ScRvs167 = biological target: ScRvs167
# Protocol: as §1
# ScSho1 = biological target: ScSho1
# Protocol: as §1
# ScSla1-D1-D2 = biological target: ScSla1-D1-D2
# Protocol: as §1
# ScSla1-D3 = biological target: ScSla1-D3
# Protocol: as §1
# SpAbp1-D1 = biological target: SpAbp1-D1
# Protocol: as §1
# SpBbc1 = biological target: SpBbc1
# Protocol: as §1
# SpBzz1-D1 = biological target: SpBzz1-D1
# Protocol: as §1
# SpBzz1-D2 = biological target: SpBzz1-D2
# Protocol: as §1
# SpCyk3 = biological target: SpCyk3
# Protocol: as §1
# SpHof1 = biological target: SpHof1
# Protocol: as §1
# SpHof1-2 = biological target: SpHof1-2
# Protocol: as §1
# SpHof1-3 = biological target: SpHof1-3
# Protocol: as §1
# SpHse1 = biological target: SpHse1
# Protocol: as §1
# SpLsb1 = biological target: SpLsb1
# Protocol: as §1
# SpLsb4 = biological target: SpLsb4
# Protocol: as §1
# SpMyo1 = biological target: SpMyo1
# Protocol: as §1
# SpNbp2 = biological target: SpNbp2
# Protocol: as §1
# SpPex13 = biological target: SpPex13
# Protocol: as §1
# SpRvs167 = biological target: SpRvs167
# Protocol: as §1
# SpSla1-D1-D2 = biological target: SpSla1-D1-D2
# Protocol: as §1
# SpSla1-D3 = biological target: SpSla1-D3
# Protocol: as §1
binder,measurement,setting,value
B1,SPOT peptide array binding signal intensity,AgAbp1,36.5
same,SPOT peptide array binding signal intensity,AgBbc1,30
same,SPOT peptide array binding signal intensity,AgBem1-D1,75
same,SPOT peptide array binding signal intensity,AgBzz1-D1,22.5
same,SPOT peptide array binding signal intensity,AgBzz1-D2,26
same,SPOT peptide array binding signal intensity,AgCyk3,3
same,SPOT peptide array binding signal intensity,AgFus1,230
same,SPOT peptide array binding signal intensity,AgHof1,24.5
same,SPOT peptide array binding signal intensity,AgHse1,283
same,SPOT peptide array binding signal intensity,AgLsb1,17.2
same,SPOT peptide array binding signal intensity,AgLsb4,32.5
same,SPOT peptide array binding signal intensity,AgMyo5,2
same,SPOT peptide array binding signal intensity,AgNbp2,55
same,SPOT peptide array binding signal intensity,AgRvs167,5.67
same,SPOT peptide array binding signal intensity,AgSho1,22
same,SPOT peptide array binding signal intensity,AgSla1-D1-D2,228
same,SPOT peptide array binding signal intensity,AgSla1-D3,3
same,SPOT peptide array binding signal intensity,CaAbp1-D1,388
same,SPOT peptide array binding signal intensity,CaAbp1-D2,257
same,SPOT peptide array binding signal intensity,CaBbc1,91.5
same,SPOT peptide array binding signal intensity,CaBem1-D1,11
same,SPOT peptide array binding signal intensity,CaBzz1-D1,74.5
same,SPOT peptide array binding signal intensity,CaBzz1-D2,69
same,SPOT peptide array binding signal intensity,CaCyk3,20.5
same,SPOT peptide array binding signal intensity,CaFus1,254
same,SPOT peptide array binding signal intensity,CaHof1,1
same,SPOT peptide array binding signal intensity,CaHse1,11.5
same,SPOT peptide array binding signal intensity,CaLsb1,0.5
same,SPOT peptide array binding signal intensity,CaLsb4,13
same,SPOT peptide array binding signal intensity,CaMyo5,2.5
same,SPOT peptide array binding signal intensity,CaNbp2,140
same,SPOT peptide array binding signal intensity,CaRvs167,15.2
same,SPOT peptide array binding signal intensity,CaRvs167-3,105
same,SPOT peptide array binding signal intensity,CaSho1,254
same,SPOT peptide array binding signal intensity,CaSla1-D1-D2,75
same,SPOT peptide array binding signal intensity,CaSla1-D3,3
same,SPOT peptide array binding signal intensity,ScAbp1,36
same,SPOT peptide array binding signal intensity,ScBbc1,19
same,SPOT peptide array binding signal intensity,ScBem1-D1,24
same,SPOT peptide array binding signal intensity,ScBzz1-D1,19
same,SPOT peptide array binding signal intensity,ScBzz1-D2,22
same,SPOT peptide array binding signal intensity,ScCyk3,107
same,SPOT peptide array binding signal intensity,ScFus1,244
same,SPOT peptide array binding signal intensity,ScHof1,1.5
same,SPOT peptide array binding signal intensity,ScHse1,854
same,SPOT peptide array binding signal intensity,ScLsb1,8.25
same,SPOT peptide array binding signal intensity,ScLsb2,5
same,SPOT peptide array binding signal intensity,ScLsb3,63
same,SPOT peptide array binding signal intensity,ScLsb4,13
same,SPOT peptide array binding signal intensity,ScMyo3,2
same,SPOT peptide array binding signal intensity,ScMyo5,4.5
same,SPOT peptide array binding signal intensity,ScNbp2,167
same,SPOT peptide array binding signal intensity,ScPex13,8.5
same,SPOT peptide array binding signal intensity,ScRvs167,31
same,SPOT peptide array binding signal intensity,ScSho1,296
same,SPOT peptide array binding signal intensity,ScSla1-D1-D2,294
same,SPOT peptide array binding signal intensity,ScSla1-D3,5
same,SPOT peptide array binding signal intensity,SpAbp1-D1,196
same,SPOT peptide array binding signal intensity,SpBbc1,2
same,SPOT peptide array binding signal intensity,SpBzz1-D1,145
same,SPOT peptide array binding signal intensity,SpBzz1-D2,0.5
same,SPOT peptide array binding signal intensity,SpCyk3,6
same,SPOT peptide array binding signal intensity,SpHof1,180
same,SPOT peptide array binding signal intensity,SpHof1-2,5
same,SPOT peptide array binding signal intensity,SpHof1-3,199
same,SPOT peptide array binding signal intensity,SpHse1,268
same,SPOT peptide array binding signal intensity,SpLsb1,26
same,SPOT peptide array binding signal intensity,SpLsb4,56
same,SPOT peptide array binding signal intensity,SpMyo1,1
same,SPOT peptide array binding signal intensity,SpNbp2,120
same,SPOT peptide array binding signal intensity,SpPex13,16
same,SPOT peptide array binding signal intensity,SpRvs167,12.5
same,SPOT peptide array binding signal intensity,SpSla1-D1-D2,1
same,SPOT peptide array binding signal intensity,SpSla1-D3,13
